Reference: PubChem BioAssay AID1159580 (chemical genetic matrix, 2015)
In all, about 5,500 compounds went through this assay and about 2,000 (36%) were called active. Not shown: some 18% with an inconclusive outcome. The list shows a part of the results. Values without a mark were called inactive. Rule as the data show it: active = normalized growth mostly below about 0.91 (no sharp cut-off); inconclusive = no clear call, values can overlap the other calls; inactive = mostly above about 0.92.

Assay: chemical genetic growth profiling, strain panel (AID 1159580);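 also: tested at 20 µM; growth read once vehicle control cultures reached saturation at 30 °C; 1 = growth at the plate median or of vehicle wells; lower values mean less growth of the strain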
Settings: S. cerevisiae deletion strains, growth OD

Q: With `COc1ccc2c(c1)CCC1C2CCC2(C)C1C[C@@H](O)C2O` (stereo not given in full) as the compound, how does the normalized growth (locus YAL013W, strain DEP1, stronger effect = lower value) read?
A: 1

Q: What about the normalized growth (locus YAL021C, strain ccr4, stronger effect = lower value) of the same compound?
A: 0.947

Q: What about the normalized growth (locus YAL026C, strain drs2, stronger effect = lower value) of the same compound?
A: 0.83 (active)

Q: What about the normalized growth (locus YAL030W, strain snc1, stronger effect = lower value) of the same compound?
A: 1

Q: And the normalized growth (locus YBL061C, strain skt5, stronger effect = lower value)?
A: 1

Q: What about the normalized growth (locus YBR009C, strain hhf1, stronger effect = lower value) of the same compound?
A: 0.917

Q: What about the normalized growth (locus YBR021W, strain FUR4, stronger effect = lower value) of the same compound?
A: 1.08

Q: And the normalized growth (locus YBR023C, strain chs3, stronger effect = lower value)?
A: 0.988

Q: What about the normalized growth (locus YBR171W, strain sec66, stronger effect = lower value) of the same compound?
A: 0.983

Q: And the normalized growth (locus YBR229C, strain ROT2, stronger effect = lower value)?
A: 1.02

Q: And the normalized growth (locus YBR231C, strain swc5, stronger effect = lower value)?
A: 1.01

Q: And the normalized growth (locus YBR279W, strain paf1, stronger effect = lower value)?
A: 0.992

Q: And the normalized growth (locus YCL011C, strain gbp2, stronger effect = lower value)?
A: 0.977

Q: What about the normalized growth (locus YCL016C, strain dcc1, stronger effect = lower value) of the same compound?
A: 0.949

Q: What about the normalized growth (locus YCL029C, strain bik1, stronger effect = lower value) of the same compound?
A: 0.993

Q: What about the normalized growth (locus YCL061C, strain MRC1, stronger effect = lower value) of the same compound?
A: 0.985

Q: What about the normalized growth (locus YCL069W, strain vba3, stronger effect = lower value) of the same compound?
A: 1

Q: And the normalized growth (locus YCR088W, strain abp1, stronger effect = lower value)?
A: 0.998

Q: And the normalized growth (locus YDL005C, strain med2, stronger effect = lower value)?
A: 1.01

Q: What about the normalized growth (locus YDL035C, strain GPR1, stronger effect = lower value) of the same compound?
A: 0.962

Q: And the normalized growth (locus YDL040C, strain nat1, stronger effect = lower value)?
A: 0.993

Q: What about the normalized growth (locus YDL074C, strain BRE1, stronger effect = lower value) of the same compound?
A: 0.95

Q: What about the normalized growth (locus YDL101C, strain DUN1, stronger effect = lower value) of the same compound?
A: 1.02

Q: And the normalized growth (locus YDL134C, strain PPH21, stronger effect = lower value)?
A: 0.952

Q: And the normalized growth (locus YDL185W, strain tfp1, stronger effect = lower value)?
A: 0.992

Q: What about the normalized growth (locus YDL192W, strain arf1, stronger effect = lower value) of the same compound?
A: 0.997

Q: And the normalized growth (locus YDR001C, strain nth1, stronger effect = lower value)?
A: 1.01

Q: What about the normalized growth (locus YDR069C, strain doa4, stronger effect = lower value) of the same compound?
A: 0.992

Q: And the normalized growth (locus YDR101C, strain arx1, stronger effect = lower value)?
A: 0.987

Q: And the normalized growth (locus YDR137W, strain rgp1, stronger effect = lower value)?
A: 0.854

Q: And the normalized growth (locus YDR150W, strain NUM1, stronger effect = lower value)?
A: 1.01

Q: What about the normalized growth (locus YDR159W, strain sac3, stronger effect = lower value) of the same compound?
A: 0.966

Q: And the normalized growth (locus YDR162C, strain NBP2, stronger effect = lower value)?
A: 0.978

Q: And the normalized growth (locus YDR195W, strain ref2)?
A: 1.1

Q: And the normalized growth (locus YDR297W, strain sur2, stronger effect = lower value)?
A: 1

Q: And the normalized growth (locus YDR318W, strain mcm21, stronger effect = lower value)?
A: 0.991

Q: And the normalized growth (locus YDR334W, strain swr1, stronger effect = lower value)?
A: 1

Q: What about the normalized growth (locus YDR335W, strain msn5, stronger effect = lower value) of the same compound?
A: 0.997

Q: And the normalized growth (locus YDR388W, stronger effect = lower value)?
A: 0.99

Q: And the normalized growth (locus YDR392W, strain spt3, stronger effect = lower value)?
A: 0.685 (active)

Q: And the normalized growth (locus YDR502C, strain sam2, stronger effect = lower value)?
A: 0.997

Q: And the normalized growth (locus YEL003W, strain gim4, stronger effect = lower value)?
A: 0.992

Q: What about the normalized growth (locus YEL037C, strain rad23, stronger effect = lower value) of the same compound?
A: 1

Q: And the normalized growth (locus YEL061C, strain CIN8 (second series), stronger effect = lower value)?
A: 1.01

Q: What about the normalized growth (locus YEL061C, strain CIN8, stronger effect = lower value) of the same compound?
A: 1.01

Q: And the normalized growth (locus YER015W, strain faa2, stronger effect = lower value)?
A: 0.996

Q: And the normalized growth (locus YER016W, strain bim1, stronger effect = lower value)?
A: 0.979

Q: And the normalized growth (locus YER110C, stronger effect = lower value)?
A: 0.983

Q: And the normalized growth (locus YER111C, strain swi4, stronger effect = lower value)?
A: 0.984

Q: What about the normalized growth (locus YER155C, strain BEM2 (second series), stronger effect = lower value) of the same compound?
A: 0.715 (active)

Q: What about the normalized growth (locus YER155C, strain BEM2, stronger effect = lower value) of the same compound?
A: 1.02

Q: And the normalized growth (locus YER167W, strain BCK2, stronger effect = lower value)?
A: 0.999

Q: What about the normalized growth (locus YFR010W, strain ubp6, stronger effect = lower value) of the same compound?
A: 1

Q: And the normalized growth (locus YGL078C, strain dbp3, stronger effect = lower value)?
A: 0.997

Q: And the normalized growth (locus YGL086W, strain mad1, stronger effect = lower value)?
A: 0.991

Q: What about the normalized growth (locus YGL167C, strain pmr1, stronger effect = lower value) of the same compound?
A: 1

Q: What about the normalized growth (locus YGL173C, strain kem1, stronger effect = lower value) of the same compound?
A: 0.949

Q: And the normalized growth (locus YGL227W, strain vid30, stronger effect = lower value)?
A: 1

Q: What about the normalized growth (locus YGL240W, strain doc1, stronger effect = lower value) of the same compound?
A: 0.944

Q: What about the normalized growth (locus YGL248W, strain PDE1, stronger effect = lower value) of the same compound?
A: 1

Q: What about the normalized growth (locus YGL253W, strain hxk2, stronger effect = lower value) of the same compound?
A: 0.903 (active)

Q: And the normalized growth (locus YGR135W, strain pre9, stronger effect = lower value)?
A: 0.961

Q: What about the normalized growth (locus YGR252W, strain gcn5, stronger effect = lower value) of the same compound?
A: 0.774

Q: And the normalized growth (locus YHR013C, strain ard1, stronger effect = lower value)?
A: 0.906

Q: What about the normalized growth (locus YHR027C, strain rpn1, stronger effect = lower value) of the same compound?
A: 1.01

Q: And the normalized growth (locus YHR030C, strain SLT2, stronger effect = lower value)?
A: 1.01

Q: What about the normalized growth (locus YHR079C, strain IRE1 (second series), stronger effect = lower value) of the same compound?
A: 0.992

Q: And the normalized growth (locus YHR094C, strain hxt1, stronger effect = lower value)?
A: 0.992

Q: What about the normalized growth (locus YHR129C, strain ARP1, stronger effect = lower value) of the same compound?
A: 1.01

Q: What about the normalized growth (locus YHR142W, strain chs7, stronger effect = lower value) of the same compound?
A: 0.925

Q: And the normalized growth (locus YHR200W, strain rpn10, stronger effect = lower value)?
A: 0.993

Q: What about the normalized growth (locus YIL066C, strain RNR3, stronger effect = lower value) of the same compound?
A: 0.98

Q: What about the normalized growth (locus YIL073C, strain SPO22, stronger effect = lower value) of the same compound?
A: 0.91

Q: And the normalized growth (locus YIL125W, strain kgd1, stronger effect = lower value)?
A: 1

Q: What about the normalized growth (locus YIR030C, strain dcg1, stronger effect = lower value) of the same compound?
A: 0.991

Q: What about the normalized growth (locus YJL092W, strain hpr5, stronger effect = lower value) of the same compound?
A: 0.998

Q: And the normalized growth (locus YJL095W, strain BCK1 (second series), stronger effect = lower value)?
A: 0.981

Q: And the normalized growth (locus YJL095W, strain BCK1, stronger effect = lower value)?
A: 0.944

Q: And the normalized growth (locus YJL115W, strain asf1, stronger effect = lower value)?
A: 0.995

Q: What about the normalized growth (locus YJL129C, strain trk1, stronger effect = lower value) of the same compound?
A: 0.915

Q: What about the normalized growth (locus YJL134W, strain LCB3, stronger effect = lower value) of the same compound?
A: 1.02

Q: And the normalized growth (locus YJL154C, strain vps35, stronger effect = lower value)?
A: 1.02

Q: What about the normalized growth (locus YJL164C, strain tpk1, stronger effect = lower value) of the same compound?
A: 0.907 (active)

Q: What about the normalized growth (locus YJL168C, strain set2, stronger effect = lower value) of the same compound?
A: 0.994

Q: And the normalized growth (locus YJL187C, strain SWE1 (second series), stronger effect = lower value)?
A: 1
